# Results taken from article PMC7862700, “An all-to-all approach to the identification of sequence-specific readers for epigenetic DNA modifications on cytosine”.
# How the values were obtained:
# Assay in all cases: DAPPL (digital affinity profiling via proximity ligation, sequencing); 10 mM Tris-HCl pH 7.5, 50 mM NaCl, 1 mM DTT, 4% glycerol, room temperature, 30 min; GST-TFs on glutathione beads, 16-mer random dsDNA library, 0.1% formaldehyde crosslink after washing; high values mean tight binding
# Conditions in all cases: protein: recombinant; tags: N-terminal GST; dsDNA, one strand shown
# [1] = target: ETV1 (Homo sapiens, UniProt P50549 1-477)
# Sequence of ETV1 (P50549 whole entry, the tested form may be a part): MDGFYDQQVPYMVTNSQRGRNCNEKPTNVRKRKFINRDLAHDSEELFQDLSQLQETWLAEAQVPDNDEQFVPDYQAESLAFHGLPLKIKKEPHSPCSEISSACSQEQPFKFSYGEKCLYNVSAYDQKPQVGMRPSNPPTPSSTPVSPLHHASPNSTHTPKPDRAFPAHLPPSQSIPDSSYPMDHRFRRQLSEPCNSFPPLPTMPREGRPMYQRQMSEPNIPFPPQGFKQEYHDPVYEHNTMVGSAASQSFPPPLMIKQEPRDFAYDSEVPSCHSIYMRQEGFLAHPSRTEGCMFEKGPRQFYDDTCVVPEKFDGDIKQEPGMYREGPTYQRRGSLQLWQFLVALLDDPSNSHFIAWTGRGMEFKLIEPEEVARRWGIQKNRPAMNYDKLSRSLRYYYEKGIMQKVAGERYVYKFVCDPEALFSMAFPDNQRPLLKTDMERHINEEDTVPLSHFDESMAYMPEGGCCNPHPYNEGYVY
# Procedure, shortened: (§1)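 A tag-only sample was pooled with DNA-barcoded human transcription factors that had been expressed in yeast as GST fusions and captured on glutathione beads. The pools were incubated for 30 min at room temperature with 200 nmole of a random double-stranded 16-mer DNA library in Tris/NaCl/DTT/glycerol buffer, then washed, crosslinked with 0.1% formaldehyde, proximity-ligated (BsaI/T4 ligase, 1 h, 37 °C), PCR-amplified and sequenced on an Illumina NextSeq500. Binding signal is each hexamer's read frequency for a factor divided by its frequency for the tag-only sample.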
# [2] = target: T1, ERF (Homo sapiens, UniProt P50548 1-548)
# T1 sequence: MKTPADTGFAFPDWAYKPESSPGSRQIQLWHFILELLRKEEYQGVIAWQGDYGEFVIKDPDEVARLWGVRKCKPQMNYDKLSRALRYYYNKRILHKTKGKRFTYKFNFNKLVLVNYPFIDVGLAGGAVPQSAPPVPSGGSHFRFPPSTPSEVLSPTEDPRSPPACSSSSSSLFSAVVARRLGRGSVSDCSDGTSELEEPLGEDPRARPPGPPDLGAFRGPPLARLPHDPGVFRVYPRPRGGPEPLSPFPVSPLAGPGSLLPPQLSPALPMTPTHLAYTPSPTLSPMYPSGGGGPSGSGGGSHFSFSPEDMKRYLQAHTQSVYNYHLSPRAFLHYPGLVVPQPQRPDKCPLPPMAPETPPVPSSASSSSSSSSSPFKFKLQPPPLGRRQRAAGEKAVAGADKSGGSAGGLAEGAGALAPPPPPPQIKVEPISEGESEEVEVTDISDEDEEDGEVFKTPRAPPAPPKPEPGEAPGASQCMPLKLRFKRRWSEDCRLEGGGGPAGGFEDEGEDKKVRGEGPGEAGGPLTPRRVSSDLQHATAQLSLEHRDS
# Procedure, shortened: as §1
# [3] = target: T2, ETV3L (Homo sapiens, UniProt Q6ZN32 1-361)
# T2 sequence: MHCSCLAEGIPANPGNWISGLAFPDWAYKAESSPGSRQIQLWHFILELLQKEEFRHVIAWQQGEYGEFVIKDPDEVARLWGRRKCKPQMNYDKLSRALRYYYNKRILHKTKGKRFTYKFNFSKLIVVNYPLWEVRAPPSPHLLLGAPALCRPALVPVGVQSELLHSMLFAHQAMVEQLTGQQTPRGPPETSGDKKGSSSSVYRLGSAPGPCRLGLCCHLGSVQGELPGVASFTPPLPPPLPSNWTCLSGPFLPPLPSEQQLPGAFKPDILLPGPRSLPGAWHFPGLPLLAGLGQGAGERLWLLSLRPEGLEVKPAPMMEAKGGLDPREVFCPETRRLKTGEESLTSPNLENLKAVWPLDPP
# Procedure, shortened: as §1
# [4] = target: T3, ETS2 (Homo sapiens, UniProt P15036 1-469)
# T3 sequence: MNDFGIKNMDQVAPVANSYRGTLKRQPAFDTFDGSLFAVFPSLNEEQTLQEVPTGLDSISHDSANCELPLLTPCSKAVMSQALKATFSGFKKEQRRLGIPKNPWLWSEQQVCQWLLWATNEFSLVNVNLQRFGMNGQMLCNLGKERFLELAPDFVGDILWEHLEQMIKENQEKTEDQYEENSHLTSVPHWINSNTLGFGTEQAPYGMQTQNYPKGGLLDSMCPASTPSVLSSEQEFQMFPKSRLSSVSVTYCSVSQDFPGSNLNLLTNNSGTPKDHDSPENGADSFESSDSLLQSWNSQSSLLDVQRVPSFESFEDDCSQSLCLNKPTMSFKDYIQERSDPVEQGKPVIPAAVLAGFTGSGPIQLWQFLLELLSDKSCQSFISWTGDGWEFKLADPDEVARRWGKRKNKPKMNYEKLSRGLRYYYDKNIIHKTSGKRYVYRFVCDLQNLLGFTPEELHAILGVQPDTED
# Procedure, shortened: as §1
# [5] = target: T4, SPDEF (Homo sapiens, UniProt O95238 1-335)
# T4 sequence: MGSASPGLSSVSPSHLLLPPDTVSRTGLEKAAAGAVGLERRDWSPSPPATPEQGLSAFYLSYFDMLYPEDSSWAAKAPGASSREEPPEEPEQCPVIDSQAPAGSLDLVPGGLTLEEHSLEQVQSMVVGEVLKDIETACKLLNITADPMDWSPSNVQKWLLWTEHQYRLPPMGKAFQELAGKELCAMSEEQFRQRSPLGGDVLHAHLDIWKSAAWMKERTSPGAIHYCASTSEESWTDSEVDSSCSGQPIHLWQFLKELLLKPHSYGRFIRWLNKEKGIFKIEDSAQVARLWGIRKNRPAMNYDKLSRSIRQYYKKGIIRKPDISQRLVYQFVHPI
# Procedure, shortened: as §1
# [6] = target: T5, ETV7 (Homo sapiens, UniProt Q9Y603 1-341)
# T5 sequence: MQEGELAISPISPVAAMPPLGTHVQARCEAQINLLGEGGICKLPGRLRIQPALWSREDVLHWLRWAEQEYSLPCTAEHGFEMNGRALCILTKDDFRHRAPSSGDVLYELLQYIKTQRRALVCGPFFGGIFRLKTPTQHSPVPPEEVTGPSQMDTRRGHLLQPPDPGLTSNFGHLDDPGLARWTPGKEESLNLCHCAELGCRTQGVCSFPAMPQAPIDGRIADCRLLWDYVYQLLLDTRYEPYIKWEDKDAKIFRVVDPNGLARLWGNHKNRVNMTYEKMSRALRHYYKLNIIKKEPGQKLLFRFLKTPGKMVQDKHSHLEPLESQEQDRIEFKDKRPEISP
# Procedure, shortened: as §1
# [7] = target: T6, ELF5 (Homo sapiens, UniProt Q9UKW6-2 1-255)
# T6 sequence: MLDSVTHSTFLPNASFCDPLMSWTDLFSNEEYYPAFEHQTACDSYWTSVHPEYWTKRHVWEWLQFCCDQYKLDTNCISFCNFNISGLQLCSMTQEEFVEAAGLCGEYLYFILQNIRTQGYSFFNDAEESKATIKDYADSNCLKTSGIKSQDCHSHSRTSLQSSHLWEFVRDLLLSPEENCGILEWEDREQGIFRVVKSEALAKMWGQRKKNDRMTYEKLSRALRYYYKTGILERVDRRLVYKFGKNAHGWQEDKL
# Procedure, shortened: as §1
# [8] = target: T7, ETV3 (Homo sapiens, UniProt P41162-2 1-143)
# T7 sequence: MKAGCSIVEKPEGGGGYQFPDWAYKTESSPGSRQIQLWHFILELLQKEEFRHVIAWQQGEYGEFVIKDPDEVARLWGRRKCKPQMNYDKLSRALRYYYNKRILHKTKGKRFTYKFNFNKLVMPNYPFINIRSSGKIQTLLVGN
# Procedure, shortened: as §1
# [9] = target: ETV6 (Homo sapiens, UniProt P41212 1-452)
# Sequence of ETV6 (P41212 whole entry): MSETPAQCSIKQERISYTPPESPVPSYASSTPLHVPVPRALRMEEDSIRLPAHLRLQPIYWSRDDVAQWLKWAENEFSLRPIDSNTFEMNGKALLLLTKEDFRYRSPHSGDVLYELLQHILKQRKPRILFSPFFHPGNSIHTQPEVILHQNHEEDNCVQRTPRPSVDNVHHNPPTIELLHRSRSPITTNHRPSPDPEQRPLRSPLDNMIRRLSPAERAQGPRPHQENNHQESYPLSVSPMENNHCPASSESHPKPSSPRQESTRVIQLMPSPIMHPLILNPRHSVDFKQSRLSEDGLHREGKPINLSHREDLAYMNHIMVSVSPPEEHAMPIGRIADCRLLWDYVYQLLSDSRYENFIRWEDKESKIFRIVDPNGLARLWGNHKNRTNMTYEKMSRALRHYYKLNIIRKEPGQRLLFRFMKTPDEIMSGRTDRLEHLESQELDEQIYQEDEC
# Procedure, shortened: as §1
sequence,measurement,setting,value
TCCCGC,binding signal,[1],"1.5 fold enrichment (6-mer frequency, TF over GST control)"
same,binding signal,[2],"1.47 fold enrichment (6-mer frequency, TF over GST control)"
same,binding signal,[3],"1.44 fold enrichment (6-mer frequency, TF over GST control)"
same,binding signal,[4],"1.34 fold enrichment (6-mer frequency, TF over GST control)"
same,binding signal,[5],"1.5 fold enrichment (6-mer frequency, TF over GST control)"
same,binding signal,[6],"1.65 fold enrichment (6-mer frequency, TF over GST control)"
same,binding signal,[7],"1.59 fold enrichment (6-mer frequency, TF over GST control)"
same,binding signal,[8],"1.37 fold enrichment (6-mer frequency, TF over GST control)"
same,binding signal,[9],"1.5 fold enrichment (6-mer frequency, TF over GST control)"
